The whole screen tested about 52,000 sequences, of which about 210 (0.4%) were called active.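 The calls were made as follows: active = gene whose silencing raises cell survival under the drug, median off-target-corrected z-score across its silencing RNAs 2 or more; inactive = the rest.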 The sample as a whole holds a higher share of actives than the screen did.
Experiment: Resistance to Poly (ADP-Ribose) Polymerase inhibitor: Gene Identification via Genome-wide siRNA Screen
Conditions: mouse BRCA2 R2336H ES cells, olaparib, CellTiter-Glo viability; active compounds read high
Outline: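 Genome-wide siRNA screen (3 siRNAs/gene, 20 nM) in mouse ES cells carrying hypomorphic BRCA2 R2336H; olaparib 500 nM added 48 h post-transfection, CellTiter-Glo viability 72 h later. Normalized to plate-median negative control; MAD z-scores, gene median, seed-adjusted.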
In the case of CCUAUGCUAUGUAGUUUAATT against Adam21, the z-score is reported as 0.555 (active).
For GGACUUAUCGGUUAUCUUUTT against Nap1l2, the z-score was 0.654 (inactive).
In the case of CGAGUUCGGUAUGAGUGGATT against Clptm1, the z-score is reported as -1.24 (inactive).
In the case of CCUAGUUGAAAAUUGGGAATT against 0610025O11Rik, the z-score is reported as -0.794 (inactive).
For GGGAAAUCAGUUUUACAAATT against Chl1, the z-score was 2.76 (active).
For GGUUGCUUGGAAUUAAAAGTT against Klhl1, the z-score was 1.01 (active).
For GGUUUGAGCUCUUUAUUUUTT against Cyp2j13, the z-score was 0.00818 (inactive).
With CCCACUAAGAAACAAUCUATT against Gp1ba the z-score was 0.484 (inactive).
For CGAAGUUCAUUCCUGUCUATT against Myf6, the z-score was -0.688 (inactive).
In the case of GCUUAAGGACGCAUUGAAATT against Pthlh, the z-score is reported as -0.0187 (inactive).
In the case of GGUUCCAACAAUUGUAAAGTT against Chl1, the z-score is reported as 2.35 (active).
With “GGCCAUCAGAUAGUUUAAUTT against AW551984” the z-score was -0.3 (inactive).
In the case of GCUUUAGAUACGUGAUUAGTT against 5830417C01Rik, the z-score is reported as -1.26 (inactive).
For “CCUUCUGUAGUUGGAAUCATT against 1110038F21Rik”, the z-score was -0.558 (inactive).
With GGCCGAGUACAAACGUGGATT against AU019532 the z-score was 0.561 (inactive).
For GCCGACGUAGUGACAUUCUTT against Crybb3, the z-score was -1.17 (inactive).
For CCAACUGUAGAUGUAUAUATT against Pmp22, the z-score was 0.0495 (inactive).
In the case of GGAUGCUCUCUUAAAUGGATT against AI595338, the z-score is reported as -0.0806 (inactive).
In the case of GGACUACCUCACACUCUUCTT against Oprs1, the z-score is reported as -0.235 (inactive).
In the case of “CCAUUACACAAAGUUUUGCTT against Stard6”, the z-score is reported as 0.874 (inactive).
In the case of GCGGCAUAAGUCCAAGCACTT against Crk7, the z-score is reported as -1.76 (inactive).
With CCUUCAUUUAUUCUACGAGTT against LOC244556 the z-score was 0.476 (inactive).
With GCAUCUUCGAGGUUUCAAATT against BC006583 the z-score was 2.47 (inactive).
With GCGACAACGAUUUUGAAAUTT against Rsu1 the z-score was 0.756 (inactive).
For GCGGAUUUAGUGGCUGGCUTT against Opn5, the z-score was -2.04 (inactive).
In the case of GGCAUCUGUUAUUGAAGUGTT against Vit, the z-score is reported as 0.771 (inactive).
For GGGAUACUGGUGCUUAACUTT against Abhd1, the z-score was 0.661 (inactive).
For GGUCUUCUACAACUCGGAATT against Sgpp1, the z-score was -0.0398 (active).
For GCUACUAUUGUGUUCUGAATT against Drd1a, the z-score was -0.386 (inactive).
In the case of GCUUCUAAUUGGAGAUUGCTT against Ngfrap1, the z-score is reported as 1.44 (inactive).
In the case of CCACACUGAGGACUAUAUUTT against Cstf1, the z-score is reported as 0.623 (inactive).
In the case of GAAUCUAAAGAUGAACACCTT against 0610009B22Rik, the z-score is reported as -0.48 (inactive).
In the case of GGUGUUCGGUGUCCUGGAATT against Pctp, the z-score is reported as -1.75 (inactive).
For “GCUUAUGAUGAACAAGCCCTT against Aplra1”, the z-score was 0.51 (inactive).
With CCAACAAUCCGUAUCGACCTT against 4930425N13Rik the z-score was -0.139 (inactive).
For CCAUGACAUUUCCUAAGUUTT against B130022O04Rik, the z-score was -2.2 (inactive).
For “GGAAGAAUUGAACCACAGGTT against Papolg”, the z-score was 0.756 (inactive).
In the case of GGGAAAUGUGUGUUAUCUGTT against Rnf126, the z-score is reported as 1.17 (inactive).
With GGACUUUUACCAGUUCUCCTT against Ece2 the z-score was 0.967 (inactive).
With GCGAACUCCUCUUUAGGCATT against Chrng the z-score was -0.258 (active).
For CGAUGACAUCAGGAUUGUUTT against Gpr128, the z-score was 1.23 (active).
For CCUUCUGGCCCAGACGAUUTT against Pxmp2, the z-score was -0.173 (inactive).
In the case of GGGCUGGAAUAAACUUGUCTT against Usp15, the z-score is reported as 1.51 (active).
In the case of GGUCGGAAGAAUCUAAAGGTT against Dmp1, the z-score is reported as 0.0661 (inactive).
In the case of GGACUUUUGGAUAACUUAGTT against 1200008A14Rik, the z-score is reported as -0.788 (inactive).
With GGAUUUUUCUUUUGAGCGATT against Figf the z-score was -0.866 (inactive).
For GGAUCCCACACUUUUCUGATT against Rxra, the z-score was 1.02 (inactive).
With GGAUAAUUCAGACAACAAUTT against Fus the z-score was 3.47 (active).
With “GGAGGUCGCUUCCUAUUACTT against Tat” the z-score was 1.26 (active).
In the case of GGACAAGGAUGCAAUUAUCTT against 4833427G06Rik, the z-score is reported as -2.12 (inactive).
In the case of GGACAUAAAAGACUUAAAGTT against Actr8, the z-score is reported as 3.83 (active).
With “GCACGAAGAACCACACAAGTT against 5830484A20Rik” the z-score was -0.63 (inactive).
In the case of “GGCUGAGAUCUGAAAUUGATT against Krt2-5”, the z-score is reported as 0.59 (inactive).
In the case of CGUACAAGACCAACAGAAGTT against D8Ertd82e, the z-score is reported as 2.36 (inactive).
With GGAAGACAUGAAAUUGUUCTT against Psma3 the z-score was -2.92 (inactive).
With GGAAAGUGUCACCAAGUUCTT against B230359F08Rik the z-score was -0.0496 (inactive).
For GCUACAAUAUGACAAGUGUTT against Adamts5, the z-score was 2.82 (active).
With GGGAGAAGAAAUGGUUUAATT against B230315M08Rik the z-score was 1.54 (active).
In the case of GGCCGACAAGCGAUCAAAATT against AU040829, the z-score is reported as -0.237 (inactive).
With GGCAAAGAUCGCAUCUUAATT against Eif2c2 the z-score was 0.222 (inactive).
In the case of “GCAUGAUUUAGAUCGAGUATT against Uqcrfs1”, the z-score is reported as -1.17 (inactive).
With “GGGCAUCAGCAUUUGGUCATT against Pparbp” the z-score was 1.17 (inactive).
With CCUCAAUUGCAUGUGACCUTT against Itgb1bp1 the z-score was -0.642 (inactive).
With GCCCUAGAACUUUUGAAUUTT against Dhx15 the z-score was -1.01 (inactive).
For “GCUCAAACAGAUACACGGATT against Ap2a2”, the z-score was 0.288 (inactive).
With GGGUGUACAUUGAAAUUAATT against Epha4 the z-score was 1.05 (inactive).
With GGAACAGGACUUUUGAUAATT against 2700050F09Rik the z-score was 1.03 (active).
With CCAAUCUCUACCGUCUCCUTT against Camp the z-score was -0.0705 (inactive).
With GGCUUAUUUUUCUUCAGUUTT against Ext1 the z-score was -0.0515 (inactive).
For GCAAUGGUUGGUUCAAUAATT against 5730427C23Rik, the z-score was -1.47 (inactive).
In the case of GGACAGAGUUCGAUCGACUTT against BC021523, the z-score is reported as -0.107 (inactive).
For CCUCUCCUACACUUCAAAATT against Cmya4, the z-score was 0.746 (inactive).
With “CCCUCAACUUUCAGAUCAGTT against Ard1” the z-score was 0.611 (inactive).
In the case of “CGAUUAUGACCGAUAUAGATT against Fusip1”, the z-score is reported as 0.823 (inactive).
For CGUCUCAACAGAGUUGGAGTT against Hrmt1l1, the z-score was 0.151 (inactive).
For GGAGUACAGUGAUGACAAGTT against Ing5, the z-score was 0.235 (inactive).
For GGCUAAUGUAUCGUCUGAGTT against Asb16, the z-score was 0.422 (active).
For GGAGGUGUUGAACAAGUGCTT against 1700008P20Rik, the z-score was -1.32 (inactive).
With GCGAGUUGGAAUUGAGAUCTT against Casp8 the z-score was 0.155 (inactive).
In the case of GCUUUUGAUAUUCCACGUUTT against Pole2, the z-score is reported as -0.0546 (inactive).
In the case of GGAGGUUUUGAUGGACUGUTT against 2610528H13Rik, the z-score is reported as -0.424 (inactive).
With CCUCAAGAGAGCUACCGCATT against 1700018C11Rik the z-score was 0.313 (inactive).
In the case of GCAUGAAAACACGUUUGGGTT against Hdac11, the z-score is reported as 0.768 (inactive).
For GCUUGUGAUCGACUCUGCATT against Centb5, the z-score was 0.0161 (inactive).
For CCCUAAAACCAAAUGUACATT against E130014J05Rik, the z-score was 6.23 (active).
In the case of GGUCACGUGCAGUUAUAUCTT against Rab32, the z-score is reported as 0.0398 (inactive).
In the case of GGCAUUGUAGAGAUGACUCTT against 4732479N06Rik, the z-score is reported as 1.16 (inactive).
For GGAACAUUACCAUCAAGCUTT against Eif2s3x, the z-score was -2.52 (inactive).
With GGAACAGGAAUAACAUGACTT against V1re9 the z-score was 1.65 (inactive).
For CGUUUGCUCUAAAGCCAGGTT against BC004728, the z-score was 1.02 (inactive).
With CGACUUCAUAAUUAUGCAATT against Als2 the z-score was 0.307 (inactive).
In the case of GCAAUGAACUAUGAAGGCATT against Npm1, the z-score is reported as 0.811 (active).
With “GGAUGAGCUCAAGAAGUCCTT against Snrpa” the z-score was -1.3 (inactive).
For GGCCAUUAACAGCAGUCUGTT against Kifc1, the z-score was -2.66 (inactive).
With CCAAGGGAAGAUUCAAAUUTT against D930031B21Rik the z-score was -1.19 (inactive).
In the case of CGCGGGAUGAAGGAUAUAATT against LOC432589, the z-score is reported as -2.23 (inactive).
In the case of “GGAACAUGAAGCCUUUUACTT against Asb16”, the z-score is reported as 3.12 (active).
For “GGGAACAGCAUCUCUGUCATT against E130115E03Rik”, the z-score was -0.944 (inactive).
In the case of GCCAAUGAUGUAGCAAAUUTT against Slc20a1, the z-score is reported as 2.1 (active).
With GCCAUUAAUCUCACAUGUATT against A930001N09Rik the z-score was -0.871 (inactive).
With GGUUAGGUUGAUGAAUAAGTT against Eif4ebp2 the z-score was -0.495 (inactive).
With GCACUAGUUCUCAAUUUAATT against Antxr1 the z-score was 0.317 (inactive).
In the case of GCUUAGACUCACCAAAGGCTT against Gpr26, the z-score is reported as 1.11 (inactive).
For GGGACCAAGCAGGUAAAAATT against Kif3a, the z-score was 4.17 (active).
In the case of “GGACAAGUUGUUGGACUACTT against Smarca3”, the z-score is reported as 1.04 (active).
For “GGGUUCAAGAGAUGAUAUUTT against Usp11”, the z-score was 2.47 (active).

Source: PubChem BioAssay AID1347423 (Functional Genomics Laboratory (NCATS/FGL), 2020)
